Measured values reported in the supplement of paper PMC8387472.
Where “and” joins values, the source holds several entries; their conditions need not be identical. Identical values can stand only once. Counter-ions that a name gives are not always drawn. ± gives the standard deviation of the averaged measurements.

Tested on: mESC LDLR-Dup GFP reporter (SpCas9 MH-deletion repair)
Assay: fraction of GFP+ cells relative to DMSO control (fold change); higher = more MH-deletion repair to in-frame LDLR (or more editing)
Details: 2 µM; 7 days post-transfection

SMILES	fraction of GFP+ cells
O=C(NCC1(c2nc(-c3ccccc3)cs2)CCOCC1)c1cccc(-c2noc(C(F)(F)F)n2)c1	0.752 ± 0.12
CN(CCOc1ccc(CC2SC(=O)NC2=O)cc1)c1ccccn1 (centres undefined) [Rosiglitazone]	1.48 ± 0.26
Cn1c(=O)cc(C(=O)Nc2ccc3c(c2)OCCO3)c2ccccc21	0.931 ± 0.27
CCCCCCCCC/C(=C\C1=C(C)C(=O)C(OC)=C(OC)C1=O)C(=O)O	1.19 ± 0.5
CCN1/C(=C/C(C)=O)Sc2ccc(OC)cc21	0.802 ± 0.095
CCc1ccc(CCOc2ccc(CC3SC(=O)NC3=O)cc2)nc1 (centres undefined) [Pioglitazone HCl]	1.11 ± 0.13
CCn1cc(C(=O)O)c(=O)c2cc(F)c(N3CCN(C)CC3)cc21 [Pefloxacin Mesylate Dihydrate]	1.13 ± 0.09
O=c1[nH]c(=O)n(C2CC(O)C(CO)O2)cc1Br (centres undefined) [Bromodeoxyuridine (BrdU)]	1.79 ± 0.2
Nc1[nH]cnc2ncnc1-2 [Adenine]	0.896 ± 0.31
N=C1NC(=O)/C(=C/c2ccc(O)cc2)S1 [Mirin]	0.862 ± 0.2
C[C@]1(c2nc3c(C(N)=O)cccc3[nH]2)CCCN1 [Veliparib (ABT-888)]	0.657 ± 0.19
Cc1cn([C@H]2O[C@@H](CO)[C@H](O)[C@H]2F)c(=O)[nH]c1=O [Clevudine]	0.898 ± 0.28
COc1c(N2C[C@@H]3CCCN[C@@H]3C2)c(F)cc2c(=O)c(C(=O)O)cn(C3CC3)c12 [Moxifloxacin HCl]	0.624 ± 0.29
Cc1nc(-c2cccnc2)sc1C(=O)Nc1ccccc1-c1cn2c(CN3CCOCC3)csc2n1	1.34 ± 0.54
Cc1ncc([N+](=O)[O-])n1CCO [Metronidazole]	0.96 ± 0.35
CN1CCCC(n2nc(Cc3ccc(Cl)cc3)c3ccccc3c2=O)CC1 (centres undefined) [Azelastine HCl]	0.868 ± 0.11
O=C(O)C(Cc1ccccc1[N+](=O)[O-])=NNc1nc(-c2ccc(Cl)c(Cl)c2)cs1 (mixture of isomers)	1.15 ± 0.48
Cc1ccc(CNc2ncnc3ccc(-c4ccc(CO)o4)cc23)o1	1.08 ± 0.19
N#Cc1c(Oc2ccc(F)c(NC(=O)Cc3cccc(C(F)(F)F)c3)c2)ccc2nc(NC(=O)C3CC3)sc12	0.727 ± 0.25
NC(=O)C1CCCc2c1[nH]c1ccc(Cl)cc21 (centres undefined) [Selisistat (EX 527)]	1.18 ± 0.47

SMILES	fraction of GFP+ cells
Oc1cccc(-c2nc(N3CCOCC3)c3oc4ncccc4c3n2)c1	0.542 ± 0.15
O=P(O)(O)C(O)(Cn1ccnc1)P(=O)(O)O [Zoledronic Acid Monohydrate]	1.07 ± 0.25
CS(=O)(=O)c1ccc(-c2nnc(/C=C/c3nnc(-c4ccc(C#N)cc4)o3)n2-c2ccccc2Cl)nc1	0.816 ± 0.089
Cc1ccc(S(=O)(=O)c2ccc([N+](=O)[O-])o2)cc1	1.39 ± 0.46
Cc1ccc(C)c(OCCCC(C)(C)C(=O)O)c1 [Gemfibrozil]	1.46 ± 0.29
Cc1cc(Cl)ccc1OCCCC(=O)NO [Droxinostat]	0.706 ± 0.06
NC(=O)NO [Hydroxyurea]	0.829 ± 0.24
Nc1ncnc2c1ncn2[C@@H]1O[C@H](CO)[C@@H](O)[C@@H]1O [Vidarabine]	1.26 ± 0.36
CC(ONC(=O)c1cc(C(F)(F)F)cc(C(F)(F)F)c1)C(=O)Nc1ccc(Cl)cc1 (centres undefined)	0.994 ± 0.12
CCn1cc(C(=O)O)c(=O)c2ccc(C)nc21 [Nalidixic acid]	1.08 ± 0.015
CC(=O)c1c(C)c2cnc(Nc3ccc(N4CCNCC4)cn3)nc2n(C2CCCC2)c1=O	1.36 and 0.964
Cn1cc(-c2cnn3c(N)c(Br)c([C@@H]4CCCNC4)nc23)cn1	0.689 ± 0.069
C/C(=C\C(=O)OCCCCCCCCC(=O)O)C[C@@H]1OC[C@H](C[C@@H]2O[C@H]2[C@@H](C)[C@H](C)O)[C@@H](O)[C@H]1O [Mupirocin]	1.12 ± 0.3
C[C@@H](N)c1ccc(C(=O)Nc2ccnc3[nH]ccc23)cc1	1.54 ± 0.27
CN1CCN(Cc2ccc(NC(=O)Nc3ccc(Oc4ccnc(N)n4)cc3)cc2C(F)(F)F)CC1	0.335 ± 0.13
CN(C)CCCCC(=O)Nc1ccc(NC(=S)NC(=O)c2ccc(C(C)(C)C)cc2)cc1 [Tenovin-6]	0.625 ± 0.2
Nc1ccc(O)c(C(=O)O)c1 [Mesalamine]	0.933 ± 0.049
C=C1CC[C@H](O)C/C1=C/C=C1\CCC[C@]2(C)[C@@H]([C@H](C)/C=C/[C@H](C)C(C)C)CC[C@@H]12 [Vitamin D2]	1.43 ± 0.26
Cn1cc(/C=C/C(=O)c2cccc(F)c2)cc1/C=C/C(=O)NO	0.876 ± 0.1
